The source of these data is PubChem BioAssay (EPA / NIEHS).

Broadly, the AC50 is the midpoint of the concentration-response curve, whichever way the signal moves.

Several values for one entry are separate records, joined by “and”; a condition that tells them apart may be missing. Equal entries are not always repeated. Activity calls are given as the source filed them. The calls were made as follows: active = hit-call score of the fitted dose curve at least 0.9, where 1 is the maximum; inactive = score below 0.9.

Read-out in the assay: Alpha-fetoprotein (AFP) gene, AFP (gene 174)
In words: LTEA_HepaRG_AFP: Life Technologies and Expression Analysis (LTEA) Assay for Alpha-fetoprotein (AFP) gene using HepaRG (AID 2283472).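 As to AC50: AFP transcript by TaqMan qRT-PCR normalized to ACTB GAPDH and POLR2A.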 Conditions: mRNA level, 48 h; actives raise or lower the signal. The protocol:
It is a marker of Undifferentiated hepatocyte.Data from the assay component LTEA_HepaRG_AFP was analyzed into 1 endpoint. This assay endpoint, LTEA_HepaRG_AFP, was analyzed with bidirectional fitting relative to DMSO as the negative control and baseline of activity. Using a type of inducible reporter, measures of mRNA induction for gain or loss-of-signal activity can be used to understand regulation of transcription factor activity. To generalize the intended target to other relatable targets, this assay endpoint is annotated to the background measurement intended target family, where the subfamily is assay control.
A total of 1060 chemcials from the ToxCast library were tested in eight-point concentration-response experiments. Cell culture and cytotoxicity assays were conducted at Thermo Fisher Scientific's Custom Services facility (Madison, WI). A single lot of human HepaRG cells (Thermo Fisher Scientific, Frederick, MD) was used for the cell culture experiments. 96-well format collagen type I coated plates of human HepaRG cells were prepared using established methods. Briefly, cryopreserved HepaRG cells were thawed, plated at a density of approximately 100,000 cells/well in HepaRG Thaw, Plate, and General Purpose media (HPRG770, Thermo Fisher Scientific), and incubated for 48 hours. 0.5% DMSO was selected as vehicle control to balance the requisite need of DMSO in HepaRG cultures to maintain differentiation (for example, baseline metabolism, proportions of hepatocytes vs. cholangiocytes), while enabling further hepatic receptor pathway activation (for example, PXR and CAR) in response to chemical exposure. 48 hours after plating, the culture medium was replaced with HepaRG Serum-Free Incudtion Media. Cells were exposed to each test chemical in duplicate and maintained in CO2 incubators for another 48 hours. Chemical plates were thawed to room temperature and 200x concentrations of treatment groups were prepared. 8-point conentration-reponse curves were made with the highest exposure at 100 uM, followed by half-log dilutions, all in 0.5% DMSO. Each test plate contained variouse controls, induction positive controls (1mM phenobarbital), cytotoxicity positive controls ([…] aflatoxin B1), vehicle controls (0.5% DMSO), and total lysis controls (0.5% DMSO). Cell morphology images were taken using an Essen IncuCyte FLR automated microscope, with six 96-well plates imaged in about 24 minutes. Images were captured and exported and JPEG files. Spent culture media was transfered to black-well plates for the LDH assay, and remaining media was sorted at -80 C for later use. Cells were treated with RLT buffer and frozen until shipped for gene expression analysis. Total RNA was isolated from the cell suspension in 75 uL of Buffer RLT (Qiagen, Germantown, MD 20874) by Quintiles/Expression Analysis (Durham, NC) using a custom isolation procedure. Total RNA from each plate well was transferred to a preamplification plate. Fluidigm's 96.96 Dynamic ArrayTM (Fluidigm, Amsterdam, the Netherlands) technology was used for gene expression analyses by quantitative reverse transcription polymerase chain reaction (qRT-PCR, performed by Quintiles/Expression Analysis, Durham, NC)89. Standard TaqManTM Assays (Applied Biosystems/ThermoFisher Scientific, Foster City, CA) were used to assess the expression of 93 genes selected based on their selectivity and sensitivity to important hepatic receptors known to be modulated by environmental chemicals; importance in human hepatocyte functionality; and hepatotoxicity. Three "housekeeping" endogenous control genes were also included and used for normalization: actin beta (ACTB), Glyceraldehyde 3 phosphate dehydrogenase (GAPDH) and RNA Polymerase II Subunit A (POLR2A). qRT-PCR was conducted according to the manufacturer's protocol.
For `c1ccc2[nH]c(-c3cscn3)nc2c1`, the molecule was called inactive.

Regarding `O=C(O)C1(C(=O)Nc2ccc(Cl)cc2Cl)CC1`, the concentration at half-maximal activity (AC50) was 65.6 µM (active).

As for `S=C(S)NCCNC(=S)S.[Mn+2].[S-]C([S-])=NCCN=C([S-])[S-].[Zn+2]`, the AC50 is 1.28 µM (active) and 1.55 µM (active).

As to `CCCOC(=O)NCCCN(C)C`, the result was inactive.

As to `CCCOC(=O)c1ccc(C(=O)OCCC)nc1`, the result was inactive.

As to `C#C[C@]1(O)CC[C@H]2[C@@H]3CCC4=CC(=O)CC[C@@H]4[C@H]3CC[C@@]21CC`, the call was inactive.

Turning to `O=C(c1ccc(O)cc1O)c1ccc(O)cc1O`, the call was inactive.

For the molecule `CCCN(CCC)C(=O)SCC`, the molecule was called inactive.

On to `CCC(C)OC(=O)N1CCCCC1CCO` (stereo not given), for which the molecule was called inactive.

For the molecule `COC(=O)c1ccccc1C(=O)O`, the outcome was inactive.

As to `CCCCOC(=O)[C@@H](C)Oc1ccc(Oc2ccc(C(F)(F)F)cn2)cc1`, the outcome was inactive.

With `CCCN(CCC)c1c([N+](=O)[O-])cc(C(F)(F)F)c(N)c1[N+](=O)[O-]`, the concentration at half-maximal activity (AC50) was 34.4 µM (active).

Take `CCCCC(CC)COC(=O)c1ccccc1C(=O)O` (stereo not given): the molecule was classed as inactive.

As to `CCOC(=O)NCCOc1ccc(Oc2ccccc2)cc1`, the AC50 was 83.5 µM (active).

With `CCCCOC(=O)C(C)Oc1ccc(Oc2ccc(C(F)(F)F)cn2)cc1` (stereo not given), the call was inactive.

For the molecule `CC(C)CCCCCCc1ccc(O)cc1`, the result was inactive.

On to `CCSC(=O)N(CC(C)C)CC(C)C`, for which the molecule was classed as inactive.

Regarding `COC(=O)c1ccc(I)cc1S(=O)(=O)NC(=O)Nc1nc(C)nc(OC)n1`, the molecule was called inactive.

For `N[C@@H](Cc1cc(I)c(Oc2ccc(O)c(I)c2)c(I)c1)C(=O)O`, the half-maximal activity concentration (AC50) is 40 µM (active).

Consider `CCOC(=O)C(C)Oc1ccc(Oc2nc3ccc(Cl)cc3o2)cc1` (stereo not given), for which the molecule was classed as inactive.

As for `OB(O)O`, the call was inactive.

With `Cc1nn(C)c(Oc2ccccc2)c1C=NOCc1ccc(C(=O)OC(C)(C)C)cc1`, the concentration at half-maximal activity (AC50) is 4 µM (active).

As for `CCN(Cc1c(F)cccc1Cl)c1c([N+](=O)[O-])cc(C(F)(F)F)cc1[N+](=O)[O-]`, the AC50 is 50 µM (active).

In the case of `C[C@]12C[C@H](O)[C@H]3[C@@H](CCC4=CC(=O)CC[C@@]43C)[C@@H]1CC[C@@H]2C(=O)CO`, the result was inactive.

Consider `CC(C)(c1ccc(O)cc1)c1ccc(O)cc1`, for which the molecule was called inactive.

In the case of `Oc1ccc(C(c2ccc(O)cc2)C(Cl)(Cl)Cl)cc1`, the molecule was called inactive.

In the case of `COc1c(Cl)ccc(Cl)c1C(=O)O`, the molecule was called inactive.

In the case of `O=C(c1ccccc1)C1CCCCC1`, the molecule was classed as inactive.

With `CN(C)C(=O)Nc1ccc(Cl)c(Cl)c1`, the half-maximal activity concentration (AC50) is 50 µM (active).

Consider `C=CCOC(Cn1ccnc1)c1ccc(Cl)cc1Cl` (stereo not given), for which the AC50 is 25.9 µM (active).

Regarding `CCCCC(CC)CN1C(=O)C2C3C=CC(C3)C2C1=O` (stereo not given), the concentration at half-maximal activity (AC50) was 50 µM (active).

Turning to `CC(=O)[C@H]1CC[C@H]2[C@@H]3CCC4=CC(=O)CC[C@]4(C)[C@H]3CC[C@]12C`, the AC50 is 24.4 µM (active).

In the case of `CCOC(=O)C(C)Oc1ccc(Oc2cnc3cc(Cl)ccc3n2)cc1` (stereo not given), the call was inactive.

On to `CC1(C)C(C=C(Cl)Cl)C1C(=O)OCc1cccc(Oc2ccccc2)c1` (stereo not given), for which the molecule was called inactive.

Consider `N#CSCSc1nc2ccccc2s1`, for which the molecule was called inactive.

Regarding `COC(=O)CSc1cc(N=c2sc(=O)n3n2CCCC3)c(F)cc1Cl`, the molecule was classed as inactive.

With `C[C@]12CC[C@@H]3c4ccc(O)cc4C[C@@H](CCCCCCCCCS(=O)CCCC(F)(F)C(F)(F)F)[C@H]3[C@@H]1CC[C@@H]2O` (stereo not given in full), the AC50 is 33.1 µM (active).

Regarding `CCCCCCC(C)OC(=O)COc1nc(F)c(Cl)c(N)c1Cl` (stereo not given), the molecule was classed as inactive.

Regarding `CCCCCOC(=O)COc1cc(N2C(=O)C3=C(CCCC3)C2=O)c(F)cc1Cl`, the outcome was inactive.

Consider `CCOC(=O)COc1cc(-n2ncc(C(F)(F)F)c(C)c2=O)c(F)cc1Cl`, for which the outcome was inactive.
